From PubChem BioAssay
This is a sample that favours compounds with a hit; in the whole collection about 19% have one here.
HT1080-NT tox: qHTS for induction of synthetic lethality in tumor cells producing 2HG: qHTS for the HT-1080-NT fibrosarcoma cell line | HT-1080-NT fibrosarcoma viability, CellTiter-Glo ATP luminescence, 48 h | Potency, µM (highest dose often 46.1 µM), most hits filed as cytotoxic | hit rate 1.6% among 360,000;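 further: NT is the 2HG producing partner of a matched IDH1 knockdown line; nearly all actives have a fitted effect of over 55% in size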
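750 cells/well, RPMI + 5% FBS; 2 h settle, compound pin-transfer, 48 h at 37 degrees C. CellTiter-Glo 10 min RT, luminescence. Normalized to DMSO and media-only wells.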
HT1080 IDH1KD tx: qHTS for induction of synthetic lethality in tumor cells producing 2HG: qHTS for the HT-1080-IDH1KD cell line; Potency, µM (series often up to 46.1 µM), usual class: cytotoxic; AID 686971, 2013; hit rate 2% among 360,000; HT-1080 IDH1 knockdown viability, ATP luminescence, 48 h
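HT-1080-IDH1KD cells (IDH1 knocked down), 750/well in RPMI with 5% FBS, treated with compound 48 h at 37 degrees C. Viability by CellTiter-Glo luminescence, normalised to DMSO and no-cell wells; concentration-response curves classed.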
DT40 TDP1 CPT: qHTS for Inhibitors of human tyrosyl-DNA phosphodiesterase 1 (TDP1): qHTS in cells in presence of CPT. chicken DT40 Tdp1-/-;hTDP1 cells + 20 nM CPT, ATP luminescence, 48 h. Potency, µM (series often up to 46.2 µM), usual class: inhibitors. hit rate 12% among 420,000. AID 686979, 2013; further: nearly all actives have a fitted effect of over 55% in size
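Chicken DT40 Tdp1-/- cells stably complemented with human TDP1 were seeded at 400 cells/well in medium containing 20 nM camptothecin, exposed to pin-transferred compounds, and grown at 37 °C for at least 48 hr. Viability was read as ATP luminescence.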
ELG1 DNA repair: qHTS screen for small molecules that inhibit ELG1-dependent DNA repair in human embryonic kidney (HEK293T) cells expressing luciferase-tagged ELG1. Potency, µM (series often up to 46.1 µM), usual class: inhibitors. AID 504467, 2011. hit rate 2.3% among 330,000. HEK293T ELG1-luciferase reporter, luminescence, 16 h; DNA damage induced by 5-fluorouridine; further: nearly all actives have a fitted effect of over 55% in size
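DMSO vehicle served as the neutral condition. Each well held 2,000 cells given 5-fluorouridine plus compound; after 16 hr at 37 °C/5% CO2, ONE-Glo was added and luciferase measured 30 min later.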
TDP1 cell noCPT: qHTS for Inhibitors of human tyrosyl-DNA phosphodiesterase 1 (TDP1): qHTS in cells in absence of CPT; DT40 Tdp1-/- hTDP1 cells, no CPT, ATP luminescence, 48 h; Potency, µM (titrated, usually from 46.2 µM), actives largely listed as inhibitors; hit rate 15% among 420,000; AID 686978, 2013; further: nearly all actives have a fitted effect of over 55% in size
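No-CPT arm: Tdp1-/-;hTDP1 DT40 cells (400/well) plus compounds, incubated ≥48 hr at 37 °C. Readout CellTiter-Glo luminescence.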
IL-1B inflam inh: qHTS for Inhibitors of Inflammasome Signaling: IL-1-beta AlphaLISA Primary Screen; AID 743279, 2014; activity change, % at 57.5 µM; THP-1 LPS/ATP IL-1B secretion, AlphaLISA, 16 h; stronger effect = lower value; hit rate 4.7% among 360,000; in the data active means activity change below about -50%; inconclusive means mostly about -30% to -49%
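Secreted IL-1B measured by AlphaLISA bead assay after 16 h compound exposure of THP-1 cells; compounds (final up to 57.5 uM) added 1 h before LPS (250 ng/mL) and ATP (1.25 mM) stimulation; lower signal means less secretion.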
Numbers stand for hits; 0 = inactive; ? = inconclusive; - = no result shown; [ ] = another dose, or the depositor's remark. Unless noted, the call rests on the fitted dose curve; in most records, active means well fitted curve in the direction sought with a large enough effect; inconclusive means small, poorly fitted or top-dose-only effect, or another doubt; inactive means no such curve, though single readings can be large; an effect the other way counts as inactive or inconclusive.

SMILES	HT1080-NT tox	HT1080 IDH1KD tx	DT40 TDP1 CPT	ELG1 DNA repair	TDP1 cell noCPT	IL-1B inflam inh
Cc1ccc(C)c(C(O)c2ncc(-c3ccccc3Cl)[nH]2)c1 (stereo not given)	0	0	?	-	0	?
Cc1c(-c2nnc(SCC(=O)Nc3ccc(Br)cc3)o2)nnn1-c1ccc(F)cc1	-	-	?	-	0	-
CC(C)c1c(C(=O)N2CCCCC2c2cccnc2)cnn1-c1nccc(-c2cccs2)n1 (stereo not given)	-	-	0[9.04 µM]	-	?	-
COC(=O)c1ccc(/C=N/Nc2nc(N3CCCCC3)nc(N3CCCCC3)n2)cc1	?	0	0	0	0	0
Cc1ccc(C)c(N2CCN(C(=O)c3ccccc3Br)CC2)c1	0	0	21µM	0	16µM	?
COc1cccc(C(O)c2nc(-c3cc4ccccc4o3)cs2)c1 (stereo not given)	0	?	?	-	?	0
CC(C)(C)C(=O)N1CCN(C(c2ccccc2)c2ccccc2)CC1	0	0	?	0	18µM	0
CN(C)CCNC(=O)c1cc2sc3ccccc3c2s1	21µM	23µM	?	?	23µM	-71
CC1C(=O)N(Cc2cn(Cc3ccco3)nn2)CCS(=O)(=O)N1Cc1ccc(-c2ccncc2)cc1 (stereo not given)	0	0	?	-	21µM	0
CN1CCN(c2ncc3nc(CCc4ccccc4)c(=O)n(Cc4ccc(F)cc4)c3n2)CC1	-	-	?	-	15µM	-
COc1cccc(Cn2c(=O)cnc3cnc(OCc4ccccc4)nc32)c1	-	-	0	-	0	-
C[n+]1c(/C=C/c2ccc(O)cc2)ccc2ccccc21	0	0	?	0	18µM	?
CC(C)(C)C(=O)Cn1c(=N)n(Cc2ccccc2)c2ccccc21	?	?	21µM	0	15µM	0
COCCc1ccc(OC2(C)CCN(Cc3cccc(OCOC)c3)C2)cc1 (stereo not given)	0	0	?	-	?	0
CCOc1ccc(NC(=S)N=Nc2c(O)[nH]c3ccccc23)cc1	?	?	9.2µM	?	7.31µM	0
CCNc1ncc2nc(-c3ccccc3)c(=O)n(C[C@H]3CCCO3)c2n1	-	-	0	-	0	-
CCS(=O)(=O)c1cccc(C(=O)N2CCN(c3nc4c(C)ccc(Cl)c4s3)CC2)c1	-	-	16µM	-	?	-
Cc1ccc(OCCNCC(O)COc2ccccc2)cc1 (stereo not given)	0	0	0	0	0	0
CCOc1cc(CNCCSc2nnnn2C)cc(Cl)c1OCc1ccc(Cl)cc1	-	-	13µM	-	13µM	-
O=C(c1cc(COc2ccc(F)cc2F)on1)N1CCCC(c2ccccc2)C1 (stereo not given)	0	?	0	?	?	?
Nc1cc(=O)nc(SCC(=O)Nc2cccc3ccccc23)n1CCc1ccccc1	0	0	0	0	0	0
O=C1c2ccccc2C(=O)N1c1ccccc1	0	0	0	-	0	0
CN(CC(=O)Nc1ccccc1Br)C(=O)c1cccn1C	0	0	0	0	0	0
COc1ccc(-c2cc(NC=O)c3ncc(-c4cccc(C(C)=O)c4)n3c2)cc1	0	?	?	-	18µM	0
CC(C)C(=O)N1CCN(c2nc(-c3ccc(Cl)cc3)cs2)CC1	0	?	23µM	0	13µM	0
O=C(CSc1ncnc2nc[nH]c12)c1ccc(Cl)cc1	0	0	?	0	?	0
CCOc1ccccc1N1CCN(CC(=O)Nc2ccnn2C2CCCC2)CC1	0	0	13µM	?	?	0
CCOc1ccccc1C(=O)Nc1c(NC)c2ccccc2oc1=O	-	-	0	-	?	-
